Assay results taken from PubChem BioAssay AID1508600 (Functional Genomics Laboratory (NCATS/FGL), 2020).
Screen size: about 53,000 sequences; about 3,700 (7%) were called active. The full list was thinned out, with actives kept by preference. Values without a mark were called inactive.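 How the source made its calls: active means gene knockdowns whose robust z-score for IL-1 alpha signal is at least 2 or at most -2, so actives lie on both sides; inactive means the rest.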

experiment: Components of the Cytosolic LPS Sensing Pathway: Gene Identification via Genome-wide siRNA Screen; settings: RAW264.7 macrophages, IL-1a HTRF, actives lie on both sides, screened at 100 nM (by protocol), cells primed 5 h with Pam3CSK4 first;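 further: robust z of the log signal after scaling to non-targeting control siRNA wells of the plate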
In short: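 RAW264.7 mouse macrophages reverse-transfected with single siRNAs (100 nM final) for 48h, primed with Pam3CSK4 for 5 hours, then transfected with LipidA for 24 hour. Supernatant IL-1a read by HTRF; values normalized to negative-control median, log-transformed robust z-scores.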

Row | Sequence | z-score
1 | GGAAGAAGAAGAUAAAGCGTT against Grk6 | 0.184
2 | GCAAUCAUUUCUUCAUCUATT against Olfr148 | 0.255
3 | CGUGCUACAGAUGCGUCAUTT against Exoc8 | 0.783
4 | GCUCGUUCGCCUAGAAUUGTT against Mycbp | 0.529
5 | GGACCUGAGUUAGGAGAAUTT against Zfp105 | -2.06 (active)
6 | GCUAACACUGCGCUUGGAATT against 1700067K01Rik | -1.39
7 | CGGUAAACAUCAGUAAUGATT against Drd5 | 0.0608
8 | GGUGACAGGUCAGAAAGUCTT against Tor1aip2 | -2.78 (active)
9 | GGAAGAUGGCAAUAAUAACTT against Borcs7 | -2.26 (active)
10 | CGACUCUUACCAACCUUUUTT against Lhx2 | 0.477
11 | CGGGUUUCAUUAUUAUUCCTT against Foxa1 | -0.352
12 | GGCGUGUCUGUAAAAUCUUTT against Exo5 | 0.656
13 | GGUUAUGAAACUGAGAAAGTT against Mid2 | -0.0195
14 | GGAAAAGGUGGCCUACACATT against Rhox11 | -1.7
15 | GGGAGAAUGUUUUUCUUACTT against Vsig8 | -0.956
16 | GGAAUUGAAGGGUACUUAATT against Fam111a | -1.97
17 | GAUUUUUCAAAUCUUUGGCTT against Plac8 | -1.52
18 | GGAAGAUGCACAUCUGGACTT against Enoph1 | -0.55
19 | GGGUUAGGAUACCUCGACUTT against Arnt2 | -2.5 (active)
20 | GGUCUUCCUUGAACAUCAGTT against Fev | -2.05 (active)
21 | GGAAAUCUACGAUUUCUAATT against Cyria | 2.55 (active)
22 | CCAGAUGUUGGAUAAAACGTT against Fbxw10 | -0.333
23 | GGUGCAAUCGUGUUGAGCUTT against Dap3 | 1.06

Row | Sequence | z-score
24 | GCAAGACCCUUCGAGUGAATT against Nkd2 | -1.2
25 | CCCAGGAACUAUGAGUUGUTT against Rnf31 | -1.87
26 | GGGAGAAAAGGGUCAAAAATT against Marco | 0.819
27 | GGGAGAAUUGUAGAUUAUUTT against Myo10 | 0.475
28 | GGCUGGACAGGAUUAUCCATT against Tmem185b | -0.904
29 | GGGAGGAACAUCACCUCAGTT against Vmn2r123 | 0.327
30 | GCAAUAGAAUCACAUAGGATT against Glyctk | 1.35
31 | GCAACUCUGAGGUUGCUAGTT against Pgam1 | -0.12
32 | GCAGACAACUAGACAUACATT against Selenok | -0.42
33 | GGAGAAGAAGAACAGGACATT against Rnf186 | 2.35 (active)
34 | GGCAUUCAUGACAAUGGCUTT against Rab1b | -1.89
35 | GGGAGCAGUCUUCCCUCAUTT against Cox8a | -1.44
36 | GGGUACCUGUGGUUUUUGUTT against Hdhd5 | -0.481
37 | GGUAUUUGAAUUUCGUCCCTT against Zc3h15 | 0.122
38 | GCCAGUCAUUAUAGUUAACTT against Slc47a1 | 1.57
39 | GGACGAUAGGACCCAAAGGTT against Sh3tc1 | 0.668
40 | CCUAGAAAUGAUUGUUGUUTT against Ncapg2 | 1.98
41 | GGACAAGAUUGUAUCUGCATT against Olfr1507 | -0.56
42 | GGCCUUGAAAUCGUUUUUUTT against Tceal8 | 0.534
43 | CCUUACCACAUCCUUGUCGTT against Fcf1 | -1.33
44 | GCCGGGACCAUGAUUAUAGTT against Rbm10 | 2.7 (active)
45 | GGCUAUCAUGAACUUGGAUTT against Gpd2 | -0.57
46 | GGUCACUGAACCUAUUUCCTT against Arhgap15 | -2.56 (active)

Row | Sequence | z-score
47 | CCUAAUAAGCCAUAUGCAUTT against Alkbh8 | -0.449
48 | GGUAAUACAACUGAGAACUTT against Zfp2 | 0.39
49 | GGACACCAUGCCACAGACATT against Hlx | -1.43
50 | GGAGAAUUGUUUUUACCAGTT against Bbox1 | 0.13
51 | CCUGGUAUCCAAGAGGAAGTT against Myt1 | 2.52 (active)
52 | CGCAGUACCUAUUUGAGCGTT against Hs6st1 | 1.62
53 | GGAAAGGAAUCCAAAAAUCTT against Lias | -0.42
54 | CCCUACACGCAGGAGUUUUTT against Gtf3c1 | -0.23
55 | GUCUUCCCUCAUCCUUUGATT against Cox8a | 0.902
56 | CCAAAUAUGUACUUCAUGGTT against Adipor1 | -0.147
57 | GCAAUGCUCUAAUCCACUCTT against Npas4 | 0.654
58 | GGUGACACCCAGAAUGAGCTT against Htatsf1 | 1.81
59 | GGGACAAUGAAUGUGAUCUTT against Adam39 | -2.81 (active)
60 | GCAUGAAGAGGCAAAGGCUTT against Igfbp1 | -0.555
61 | GGCUUUCAUUCUGCAGCUATT against Olfr1089 | -2.13 (active)
62 | GGCAUCCAUCAACAACAGGTT against Ahsa1 | -0.925
63 | CCUCGUCGAGUGGAAAAUUTT against Pxylp1 | -0.574
64 | GGCAAUAAUCUUAGAGGUUTT against 9530068E07Rik | 0.499
65 | CCUUCUACUGGCAACCUAUTT against Zfp110 | 0.25
66 | GGCAGAAAGCAAAAUGUUUTT against Gata3 | -4.28 (active)
67 | CCUAAUUUCCUAGAUCUUCTT against Rtp1 | -0.439
68 | GGAUCAGGAGCUGUUUGGATT against Adamtsl4 | 1.05
69 | GGAGAAAGAGAUUCCUAUUTT against Triap1 | -0.818
